According to PubChem BioAssay (Tox21):
Inconclusive results are not listed. A call without a number means that no potency is given here. Active and inactive are the calls of the source. Calls follow the shape of the dose curve; as a rule, active = well fitted cell-killing curve with a large enough effect in the repeat runs; inconclusive = weak or mixed curves, or effect the other way; inactive = no such curve, though single readings can be large or run the other way.

assay: qHTS assay for identifying genotoxic compounds that show differential cytotoxicity against isogenic chicken DT40 cell lines with known DNA damage response pathways - wild type cell line (AID 743012); details: DT40 wild type chicken cells viability, CellTiter-Glo, 40 h; series mostly up to 68.4 µM; also: nearly all actives have a fitted effect of over 60% in size
Source text: U.S. Tox21 Program National Center for Advancing Translational Sciences [NCATS] NIH Chemical Genomics Center [NCGC] U.S. Environmental Protection Agency [EPA] National Institutes of Environmental Health Sciences [NIEHS] National Toxicology Program [NTP] U.S. Food and Drug Administration [FDA] Tox21 Assay Overview: DNA repair pathways play a critical role in cellular homeostasis by repairing DNA damage induced by endogenous processes and xenobiotics. Isogenic chicken DT40 cell lines deficient in different DNA repair pathways can be used to identify genotoxic compounds and aid in characterizing the nature of the DNA damage induced. Two DNA repair-deficient cell lines with disrupted genes, Rad54/Ku70 or Rev3, were used to screen the Tox21 10K compound library. Possible genotoxicity was based on the presence of a significant increase in cytotoxicity in one or more of the DNA repair-deficient cell lines compared to that observed in the parental DNA repair-proficient cell line. CellTiter Glo viability assay (Promega, Madison, WI) was used to measure cell viability in these cells after compound treatment. This assay includes the data from the wild type cell line.
Tox21 Assay Protocol Summary: 300 DT40 wild type cells in 5 uL/well were dispensed into white, solid-bottom 1536-well plates using a Multidrop Combi (ThermoFisher Scientific, Waltham, MA) dispenser. After the assay plates were incubated at 37 C/5% CO2 for approximately 0.5 hour, 23 nL of compounds dissolved in DMSO, positive controls or DMSO only was transferred into the assay plate by a pintool work station (Kalypsys, San Diego, CA). The assay plates were incubated at 37 C/5% CO2 for 40 hours. After 5 uL per well of CellTiter-Glo reagent was added into each well of the assay plates, the plates were incubated for 30 min at room temperature and the luminescence intensity of the plates was measured using a ViewLux (PerkinElmer, Shelton, CT) plate reader.
Potency is read from the fitted curve at half-maximal effect.

SMILES	Potency
C[N+]1(C)[C@@H]2CC[C@H]1CC(OC(=O)c1c[nH]c3ccccc13)C2 (stereo not given in full)	inactive
CCCCCc1cc(O)c2c(c1)OC(C)(C)[C@@H]1CCC(C)=C[C@@H]21	9.44 µM (active)
CN1C(=O)CC(=O)N(c2ccccc2)c2cc(Cl)ccc21	inactive
F/C(COc1ccc2c(c1)[nH]c1ccccc12)=C1/CN2CCC1CC2	5.96 µM (active)
O=C1C(I)=CC(=C(c2cc(I)c(O)c(I)c2)c2ccccc2C(=O)O)C=C1I	inactive
NCC[C@H](O)C(=O)N[C@@H]1C[C@H](N)[C@@H](O[C@H]2O[C@H](CN)[C@@H](O)[C@H](O)[C@H]2N)[C@H](O[C@@H]2O[C@H](CO)[C@@H](O)[C@H]2O)[C@H]1O	inactive
CCCC(=O)OC(C(Cl)(Cl)Cl)P(=O)(OC)OC (stereo not given)	inactive
CC(=O)O[C@H]1C[C@H](O[C@H]2[C@@H](O)C[C@H](O[C@H]3[C@@H](O)C[C@H](OC4CC[C@@]5(C)[C@H](CC[C@@H]6[C@@H]5CC[C@]5(C)[C@@H](C7=CC(=O)OC7)CC[C@]65O)C4)O[C@@H]3C)O[C@@H]2C)O[C@H](C)[C@H]1O[C@@H]1O[C@H](CO)[C@@H](O)[C@H](O)[C@H]1O (stereo not given in full)	0.473 µM (active)
C[C@H]1[C@H]2Cc3ccc(O)cc3[C@]1(C)CCN2CCc1ccccc1	6.8 µM (active)
CNC1(c2ccccc2Cl)CCCCC1=O (stereo not given)	inactive
COc1ccc2c3c1O[C@H]1[C@@H](O)C=C[C@H]4[C@@H](C2)NCC[C@@]341	inactive
CCN(CC)C(=O)N[C@H]1C[C@@H]2c3cccc4[nH]cc(c34)C[C@H]2N(C)C1	29.8 µM (active)
CC(=O)OC1CN2CCC1CC2 (stereo not given)	inactive
CCON=O	inactive
O=C(CCl)c1ccc(Oc2ccc(C(=O)CCl)cc2)cc1	26.6 µM (active)
c1csc(C2(N3CCCCC3)CCCCC2)c1	inactive
CCCC(C)(COC(N)=O)COC(=O)NC1CC1 (stereo not given)	inactive
O=c1c2ccccc2[se]n1-c1ccccc1	5.31 µM (active)
Cc1nnc2n1-c1sc(CCc3ccc(CC(C)C)cc3)cc1C(c1ccccc1Cl)=NC2C (stereo not given)	11.9 µM (active)
CCOc1ccc2c3c1O[C@H]1[C@@H](O)C=C[C@H]4[C@@H](C2)N(C)CC[C@@]341	inactive

SMILES	Potency
N#CC(C#N)=Cc1cc(O)c(O)c(O)c1	21.1 µM (active)
COC(COC(N)=O)C1=C(N2CC2)C(=O)C(C)=C(N2CC2)C1=O (stereo not given)	0.0042 µM (active)
Cc1nnc2n1-c1ccc(Cl)cc1C(c1ccccc1)=NC2	inactive
O=c1ccc2cc(O[C@@H]3O[C@H](CO)[C@@H](O)[C@H](O)[C@H]3O)c(O)cc2o1	inactive
Clc1ccccc1-c1ccccc1Cl	inactive
CCNC1(c2cccs2)CCCCC1=O (stereo not given)	inactive
O=C(OCCN1CCCCC1)C(O)(c1ccccc1)c1ccccc1	inactive
C=CC[C@]1(O)CC[C@H]2[C@@H]3CCC4=CCCC[C@@H]4[C@H]3CC[C@@]21C	inactive
COC([CH2][Hg])CNC(=O)c1ccccc1OCC(=O)O (stereo not given)	1.68 µM (active)
Cc1ccccc1-n1c(C)nc2ccccc2c1=O	42.8 µM (active)
CCC/C=C/C=C/C(=O)O[C@H]1/C(=C/C(=O)OC)C[C@H]2C[C@H]([C@@H](C)O)OC(=O)C[C@H](O)C[C@@H]3C[C@H](OC(C)=O)C(C)(C)[C@](O)(C[C@@H]4C/C(=C/C(=O)OC)C[C@H](/C=C/C(C)(C)[C@]1(O)O2)O4)O3	0.0038 µM (active)
CO/C=C(/C(=O)OC)c1ccccc1Oc1cc(Oc2ccccc2C#N)ncn1	0.0731 µM (active)
CCCCNC(C)(C)[P+](=O)O	inactive
CC(=O)[C@@]1(O)CC[C@H]2[C@@H]3CCC4=CC(=O)CC[C@]4(C)C3(F)[C@@H](O)C[C@@]21C (stereo not given in full)	inactive
CCC(=O)O[C@]1(c2ccccc2)CCN(C)C[C@H]1C	21.1 µM (active)
CCNCC(O)c1cccc(O)c1 (stereo not given)	inactive
C[C@]12CC[C@H](O)C[C@H]1CC[C@@H]1[C@@H]2CC[C@]2(C)[C@@H](c3ccc(=O)oc3)C[C@H]3O[C@]132	7.5 µM (active)
c1ccc(C2(N3CCCC3)CCCCC2)cc1	5.31 µM (active)
O=C(Nc1ccccc1-c1ccc(Cl)cc1)c1cccnc1Cl	57.8 µM (active)
CN1[C@@H]2CC[C@H]1CC(OC1c3ccccc3CCc3ccccc31)C2 (stereo not given in full)	7.17 µM (active)
